Where “and” joins values, the source holds several entries; their conditions need not be identical. Identical values can stand only once. The whole screen tested about 310,000 compounds, of which about 1,200 (0.39%) were called active. The rule behind the calls is not given here. The list is a sample of the results. Potency and affinity values are given separately.
These molecules were tested against Large T antigen (Simian virus 40) (UniProt P03070) (assay: SV40 large T antigen inhibitors, biochemical (AID 1903)). Conditions: SV40 large T antigen ATPase/helicase inhibition assay; at 20 µM; active compounds read high.
Chain of Large T antigen (Simian virus 40) (P03070 whole entry, looked up): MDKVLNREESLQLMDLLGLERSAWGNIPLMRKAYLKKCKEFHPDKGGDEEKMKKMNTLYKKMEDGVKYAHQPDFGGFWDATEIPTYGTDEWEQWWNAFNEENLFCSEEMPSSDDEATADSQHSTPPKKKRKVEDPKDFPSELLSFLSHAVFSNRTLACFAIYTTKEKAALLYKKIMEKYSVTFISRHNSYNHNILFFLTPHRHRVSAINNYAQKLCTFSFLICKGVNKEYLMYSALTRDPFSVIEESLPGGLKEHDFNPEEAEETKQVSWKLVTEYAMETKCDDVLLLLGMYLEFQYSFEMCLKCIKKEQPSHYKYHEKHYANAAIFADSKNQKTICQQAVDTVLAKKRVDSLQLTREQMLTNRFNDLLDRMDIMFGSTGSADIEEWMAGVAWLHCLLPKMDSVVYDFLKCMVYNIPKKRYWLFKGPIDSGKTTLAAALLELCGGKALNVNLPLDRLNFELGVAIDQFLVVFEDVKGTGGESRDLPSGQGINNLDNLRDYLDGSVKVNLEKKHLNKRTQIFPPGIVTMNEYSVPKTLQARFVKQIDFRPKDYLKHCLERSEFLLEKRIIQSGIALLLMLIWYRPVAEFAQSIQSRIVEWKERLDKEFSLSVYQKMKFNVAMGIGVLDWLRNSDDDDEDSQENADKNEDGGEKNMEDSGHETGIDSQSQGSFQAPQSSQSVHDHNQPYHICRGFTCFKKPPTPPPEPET

inhibition, inactive:
CCN(CC)C(=O)COc1ccc2c(-c3ccc(OC)cc3)cc(=O)oc2c1 11.6%
Oc1cccc(/C=N/Nc2cc(N3CCOCC3)nc(N3CCOCC3)n2)c1 -5.16%
Oc1ccc(/C=N/Nc2cc(N3CCCC3)nc(N3CCCC3)n2)cc1O 42%
CCOc1ccc(/C=C2\SC(=S)N(NS(=O)(=O)c3ccc(C)cc3)C2=O)cc1OC 31.2%
COc1cc(/C=C2\SC(=S)N(NS(=O)(=O)c3ccc(C)cc3)C2=O)cc(OC)c1OC 20.8%
COc1cc(/C=C2\SC(=S)N(NC(=O)c3ccncc3)C2=O)ccc1O 31.8%
COc1cc(/C=C2\SC(=S)N(NS(=O)(=O)c3ccccc3)C2=O)cc(OC)c1OC 11.2%
CCOc1cc(/C=C2\SC(=S)N(NS(=O)(=O)c3ccccc3)C2=O)ccc1O 38.4%
CCOc1cc(/C=C2\SC(=S)N(NC(=O)c3cccnc3)C2=O)ccc1O 33.1%
CCCCNC(=O)C1CCCN1C(=O)Nc1ccccc1 (stereo not drawn) 4.68%
C=CCOCCN1C(=O)C2C3C=CC(C2C1=O)C1C2C(=O)N(CCOCC=C)C(=O)C2C31 (stereo not drawn) 7.04%
O=C(CSc1ccc(F)cc1)NNC(=O)c1ccccc1Br 7.8%
COc1ccc(CCN=C(N)NS(=O)(=O)c2ccc(C)c(C)c2)cc1 23.6%
CCOc1cc(C(=O)N2CCC3(CC2)NCCc2[nH]cnc23)cc(OCC)c1OCC 8.46%
O=C(OCc1ccc(Br)cc1)c1cnc(Cl)c(Cl)c1 6.01%
COCCNC(=O)c1ccc(C2SCC(=O)N2CCc2ccccc2)cc1 (stereo not drawn) 2.84%
COc1cccc(NC(=O)C2Cc3ccccc3CN2C(=O)c2ccco2)c1 (stereo not drawn) 10.4%
CCOc1ccc(N(CC(=O)NCc2ccccc2)C(=O)Cn2nnc(-c3ccc(C)o3)n2)cc1 3.98%
COc1ccc2cc3[n+](cc2c1OC)CCc1cc2c(cc1-3)OCO2 13.6% and 21.3%
COc1cc2c(cc1OC)-c1cc3ccc(OC)c(OC)c3c[n+]1CC2 10.3%
CCC1(CC)Cc2ccccc2C2=C(C(=O)N3CCCCC3)C(=O)C(=O)N21 3.53%
CSc1ccc(-c2nc(CSCC(=O)NCCCN3CCCC3=O)c(C)o2)cc1 8.19%
FC(F)(F)c1ccccc1Nc1nccs1 3.87%
Cc1nsc(Nc2ccccc2)c1C#N 11.3%
CCOC(=O)CC(NC(=O)CCc1c(C)nc2nc(C)nn2c1C)c1ccc(C)cc1 (stereo not drawn) 1.45%
CC(Oc1ccc2c(c1)oc(=O)c1ccccc12)C(=O)NCCN1CCOCC1 (stereo not drawn) 4.69%
O=C(CSc1ccc(Cl)cc1)NNC(=O)c1cccnc1 28.6%
O=c1nccc(N/N=C/c2ccccc2)[nH]1 2.59%
C#CCOCCOCCOCCNc1nc(N2CCN(C(=O)CCCCCCCCCCNC(=O)[C@H](CCCCN)n3cc(CCO)nn3)CC2)nc(N2CCN(C(=O)CCCCCCCCCCNC(=O)[C@H](CCCN=C(N)N)n3cc(C[C@@H](C)CC)nn3)CC2)n1 30.2%
C#CCOCCOCCOCCNc1nc(N2CCN(C(=O)CCCCCCCCCCNC(=O)[C@H](CCCCN)n3cc(C[C@@H](C)CC)nn3)CC2)nc(N2CCN(C(=O)CCCCCCCCCCNC(=O)[C@H](CCCN=C(N)N)n3cc(C[C@@H](C)CC)nn3)CC2)n1 35.8%
C#CCOCCOCCOCCNc1nc(N2CCN(C(=O)CCCCCCCCCCNC(=O)[C@H](CO)n3cc(CCCCCN)nn3)CC2)nc(N2CCN(C(=O)CCCCCCCCCCNC(=O)[C@H](CCCN=C(N)N)n3cc(C[C@@H](C)CC)nn3)CC2)n1 36.3%
C#CCOCCOCCOCCNc1nc(N2CCN(C(=O)CCCCCCCCCCNC(=O)[C@H]([C@@H](C)CC)n3cc(CCCCN=C(N)N)nn3)CC2)nc(N2CCN(C(=O)CCCCCCCCCCNC(=O)[C@H](CO)n3cc(CCCCCN)nn3)CC2)n1 28.3%
C#CCOCCOCCOCCNc1nc(N2CCN(C(=O)CCCCCCCCCCNC(=O)[C@@H](CCSC)n3cc(CCO)nn3)CC2)nc(N2CCN(C(=O)CCCCCCCCCCNC(=O)[C@H]([C@@H](C)CC)n3cc(CCCCN=C(N)N)nn3)CC2)n1 5%
C#CCOCCOCCOCCNc1nc(N2CCN(C(=O)CCCCCCCCCCNC(=O)[C@H](CCCCN)n3cc(CCCC(=O)O)nn3)CC2)nc(N2CCN(C(=O)CCCCCCCCCCNC(=O)[C@H](CCCN=C(N)N)n3cc(C[C@@H](C)CC)nn3)CC2)n1 15.3%
C#CCOCCOCCOCCNc1nc(N2CCN(C(=O)CCCCCCCCCCNC(=O)[C@H](CCCCN)n3cc(CCO)nn3)CC2)nc(N2CCN(C(=O)CCCCCCCCCCNC(=O)[C@H](CCCCN)n3cc(C[C@@H](C)CC)nn3)CC2)n1 22.1%
C#CCOCCOCCOCCNc1nc(N2CCN(C(=O)CCCCCCCCCCNC(=O)[C@H](CO)n3cc(CCCSC)nn3)CC2)nc(N2CCN(C(=O)CCCCCCCCCCNC(=O)[C@H](CCCN=C(N)N)n3cc(C[C@@H](C)CC)nn3)CC2)n1 20.2%
NS(=O)(=O)c1ccc(CCNC(=O)C(=O)Nc2cc3c4c(c2)CC(=O)N4CCC3)cc1 10.2%
CCN(C(=O)COC(=O)c1cncc(Br)c1)C1CCS(=O)(=O)C1 (stereo not drawn) 2.6%
CN(C)S(=O)(=O)c1cccc(COC(=O)c2ccc(Cl)cc2O)c1 4.75%
CCn1ccnc1CNC(=O)CC1C(=O)NCCN1Cc1ccc(OC)cc1OC (stereo not drawn) 8.33%
CC(OC(=O)c1ccc(NS(=O)(=O)c2cccs2)cc1)C(=O)N(C)C1CCCCC1 (stereo not drawn) 12.6%
O=C(NCCCO)c1ccc2[nH]c3c(c2c1)CCCC3 2.41%
COc1ccccc1OC(C)C(=O)Nc1nc(-c2ccc(S(=O)(=O)N3CCOCC3)cc2)cs1 (stereo not drawn) -2.76%
O=C(O)CCC(=O)NNC(=O)c1ccc([N+](=O)[O-])cc1 24.3%
CN1CCN(c2ccccc2NC(=O)c2ccc(N3CCCCC3)c([N+](=O)[O-])c2)CC1 1.97%
COc1cc(C(=O)NCc2nnc(SCC(=O)NC3CCCCC3)o2)cc(OC)c1OC 9.82%
CNC(=S)N(CCCO)Cc1cc2cc3c(cc2[nH]c1=O)OCO3 4.07%
N#Cc1cc2c(nc1SCC(=O)Nc1sc3c(c1C#N)CCC3)CCCCCC2 -1.85%
Cc1nc(NC(=O)CCl)sc1C(=O)N(C)C 22.7%
C#CCOCCOCCOCCNc1nc(N2CCN(C(=O)CCCCCCCCCCNC(=O)[C@H]([C@@H](C)CC)n3cc(CCCCN=C(N)N)nn3)CC2)nc(N2CCN(C(=O)CCCCCCCCCCNC(=O)[C@@H]([C@H](C)O)n3cc(C)nn3)CC2)n1 7.94%
C#CCOCCOCCOCCNc1nc(N2CCOCC2)nc(N2CCN(C(=O)CCCCCCCCCCNC(=O)[C@H]([C@@H](C)CC)n3cc(CCCCN=C(N)N)nn3)CC2)n1 5.58%
CCOC(=O)c1cc(-c2ccc(OC)cc2)n(CCC(=O)NCCN2CCC(C)CC2)c1C 5.63%
CCN(CC)C(=O)Cn1cnc2ccccc2c1=O 5.63%
CCCN1C(=O)/C(=C/c2ccc(C)o2)NC1=S 33.1%
COc1ccc(N2C(=O)C3CC(C)=C(C)CC3C2=O)c(OC)c1 (stereo not drawn) 11.1%
Cc1ccc(/C=C2\C(=O)Nc3ccccc32)o1 11.2%
CCOc1ccc(N2C(=O)/C(=C/c3ccc(C)o3)N(C)C2=S)cc1 15.8%
Cc1ccc(/C=C2/C(=O)N(c3ccccc3)C(=S)N2C)o1 6.66%
O=C1/C(=C\c2ccco2)NC(=S)N1c1ccccc1 35.2%
Cc1ccc(/C=C2/NC(=O)N(c3ccccc3)C2=O)o1 22.8%
COc1ccc(N2C(=O)/C(=C/c3cccs3)NC2=S)cc1 14.1%
COc1cc(O)c(C(CC(=O)N2CCCC(C)C2)c2ccc3c(c2)OCO3)c(OC)c1 (stereo not drawn) 6.43%
Cn1cccc1C(=O)NNC(=O)c1ccccc1Br 8.13%
CC1(C)CC(=O)/C(=C(\O)Cc2ccccc2)C(=NCCCCCC(=O)O)C1 4.38%
CCCCNCc1cccn1-c1ccccc1 24.7%
COc1c(C)cccc1C(=O)Nc1ccc(OCC(=O)N2CCOCC2)cc1C 14.7%
COCC(=O)N/N=C\c1ccccc1OC/C=C/c1ccccc1 4.69%
C=CCOc1ccc(C=Nc2ccc(OC)cc2)c(O)c1 28.3%
COc1ccc(N=Cc2[nH]c3ccccc3c2O)cc1 13.7%
Cc1csc(NC(=O)CSc2nnc(-c3ccccc3)o2)n1 -6.99%
CCn1c(SCC(=O)N/N=C/c2ccc(OC)c(OC)c2)nc2ccccc21 6.02%
Cc1cc(SCC(=O)N/N=C/c2ccc(C(=O)O)cc2)nc2ccccc12 6.65%
CCn1c(SCC(=O)N/N=C/c2cc(OC)c(O)c(OC)c2)nc2ccccc21 -7.37%
Cn1c(SCC(=O)N/N=C/c2ccncc2)nc2ccccc21 2.44%
COc1cc(/C=N/NC(=O)c2cc(-c3ccccc3)nc3ccccc23)ccc1O 25.1%
O=C(N/N=C/c1ccc(O)cc1)c1cc(-c2ccccc2)nc2ccccc12 14.6%
Cc1cc(SCC(=O)N/N=C/c2ccc(O)cc2O)nc2ccccc12 7.95%
COc1cc(/C=N/NC(=O)CSc2nc3ccccc3n2C)cc(OC)c1OC -1.56%
